This passage reports outcome and AC50 results from PubChem BioAssay (EPA / NIEHS).

Inconclusive results are not listed. A structure can be active in one record and inactive in another. Calls of active or inactive are those of the source. How the source made its calls, unless noted: active means hit-call score of the fitted dose curve at least 0.9, where 1 is the maximum; inactive means score below 0.9.

Test [1] can be described thus: UKN4_HCS_LUHMES_neurite_outgrowth: University of Konstanz (UKN) Leist Lab Neurite Outgrowth Assay in human LUHMES cells (UKN4) (AID 2284206). Conditions: actives raise or lower the signal. The procedure, abridged:
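2-day-differentiated LUHMES, 24 h cpd exposure, live calcein-AM + H-33342 stain, HCS fluorescence imaging of neurite area; DMSO = baseline, bidirectional fit.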

Test [2] can be described thus: IUF_NPC1b_proliferation_BrdU_72hr: Leibniz Research Institute for Environmental Medicine (IUF) 72-hour Neural Progenitor Cell Bromodeoxyuridine (BrdU) Proliferation Assay (NPC1b) (AID 2284207). The method in brief:
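hNPC spheres (primary, GW 16-19 fetal cortex), single sphere/well, EGF+FGF medium; 72 h compound, no renewal; BrdU pulse last 16 h; luminescent ELISA; activity vs DMSO baseline; growth-factor withdrawal as positive control.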

Test [3] is described as follows: IUF_NPC1a_proliferation_area_72hr: Leibniz Research Institute for Environmental Medicine (IUF) 72-hour Neural Progenitor Cell Proliferation Area Assay (NPC1a) (AID 2284208). The method in brief:
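Spheres of 0.3 mm are plated singly in growth-factor medium and exposed from day 0. After three days at 37C and 5% CO2, sphere area is measured by phase contrast imaging, with activity referenced to DMSO.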

The nature of test [4]: IUF_NPC1_viability_72hr: Viability Assessment at 72 hours in the Leibniz Research Institute for Environmental Medicine (IUF) Neural Progenitor Cell Proliferation Assay (NPC1) (AID 2284209). The method in brief: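 Each well receives one 0.3 mm progenitor sphere from fetal brain cortex; test chemical is added at plating and left three days. Viability comes from alamar blue fluorescence, multiplexed with LDH and BrdU readouts in the same well.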

A short description of test [5]: CCTE_Mundy_HCI_Cortical_Synap_Neur_Matur_NeuriteSpotCountPerNeuriteLength: CCTE's Synaptogenesis and Neurite Maturation Assay in rat cortical cells for Neurite Spot Count per Neurite Length, Mundy Lab (AID 2284210). The procedure, abridged:
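Rat primary cortical cultures, glia arrested with AraC at DIV 5, were dosed with media change at DIV 7 and fixed at DIV 12. Synaptophysin puncta per MAP2-labelled neurite length were quantified by high-content imaging versus DMSO.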

The nature of test [6]: CCTE_Mundy_HCI_Cortical_Synap_Neur_Matur_BPCount: CCTE's Synaptogenesis and Neurite Maturation Assay in rat cortical cells for Branch Point Count, Mundy Lab (AID 2284211). The procedure, abridged: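 Branch point number is quantified by automated imaging of fluorescently labelled neurites and synapses in rat primary cortical neurons exposed from DIV 7 to DIV 12. Activity is analysed relative to DMSO negative control.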

Test [7] is described as follows: CCTE_Mundy_HCI_Cortical_NOG_NeuriteCount: CCTE's Neurite Outgrowth Assay in rat cortical cells for Neurite Count, Mundy Lab (AID 2284212).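 Further: cells fixed about two days after chemical exposure began.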 The method in brief:
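Neurite number per cell from high-content imaging of betaIII-tubulin immunostaining, with Hoechst nuclear counterstain.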

Test [8] in a line: CCTE_Mundy_HCI_Cortical_NOG_NeuriteLength: CCTE's Neurite Outgrowth Assay in rat cortical cells for Neurite Length, Mundy Lab (AID 2284213).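 On AC50: neurites imaged about 48 to 50 h after chemical exposure began.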 The method in brief: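 Neurite length was read by high-content imaging of βIII-tubulin-labelled neurites in rat primary cortical cultures. Activity was fitted relative to DMSO.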
The nature of test [9]: CCTE_Mundy_HCI_Cortical_Synap_Neur_Matur_NeuriteLength: CCTE's Synaptogenesis and Neurite Maturation Assay in rat cortical cells for Neurite Length, Mundy Lab (AID 2284214). The procedure, abridged: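 Neurite length in rat primary cortical cultures is imaged after MAP2, synaptophysin and Hoechst staining. Dosing starts DIV 7, ending DIV 12; DMSO serves as negative control and baseline.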

Test [10] is described as follows: CCTE_Mundy_HCI_Cortical_Synap_Neur_Matur_NeuriteSpotCountPerNeuron: CCTE's Synaptogenesis and Neurite Maturation Assay in rat cortical cells for Neurite Spot Count per Neuron Count, Mundy Lab (AID 2284215). The method in brief: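 Rat cortical primary cultures; AraC DIV 5 to arrest glia; dosing + media change DIV 7; fixed DIV 12. Anti-MAP2/anti-synaptophysin, Hoechst nuclei; HCI puncta count per neuron, positive fitting direction vs DMSO.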

Test [11] is described as follows: CCTE_Mundy_HCI_Cortical_Synap_Neur_Matur_SynapseCount: CCTE's Synaptogenesis and Neurite Maturation Assay in rat cortical cells for Synapse Count, Mundy Lab (AID 2284218). The method in brief:
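Synapse count per neuron is measured in rat cortical neurons exposed to chemicals between DIV 7 and DIV 12, with glial growth arrested by AraC at DIV 5. Synaptophysin and MAP2 staining is imaged automatically; activity is fitted relative to DMSO.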

Test [12] is described as follows: CCTE_Mundy_HCI_Cortical_Synap_Neur_Matur_CellBodySpotCount: CCTE's Synaptogenesis and Neurite Maturation Assay in rat cortical cells for Cell Body Spot Count, Mundy Lab (AID 2284223). The method in brief: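 Rat cortical neurons; AraC @ DIV 5; dose + media change DIV 7; fix DIV 12; anti-MAP2/anti-synaptophysin IF, Hoechst; HCI count of soma synaptophysin puncta/neuron; DMSO = negative control.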

Test [13] is described as follows: CCTE_Mundy_HCI_hNP1_Pro_ResponderAvgInten: CCTE's Proliferation Assay in human neuroprogenitor cells, Mundy Lab (AID 2284224; active means hit-call score of the fitted dose curve at least 0.9, where 1 is the maximum;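 further: human neural progenitor cells hNP1 derived from WA09 embryonic stem cells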). The method in brief: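 Human neuroprogenitors (hNP1, WA09 lineage) receive test chemical after 40 to 44 hours of attachment. A four-hour BrdU pulse begins twenty hours later, followed by fixation and high content imaging; signal is referenced to DMSO controls.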

The nature of test [14]: CCTE_Mundy_HCI_hN2_NOG_NeuriteCount: CCTE's Neurite Outgrowth Assay in human hN2 cells for Neurite Count, Mundy Lab (AID 2284219; active means hit-call score of the fitted dose curve at least 0.9, where 1 is the maximum). The procedure, abridged: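 In this morphology assay, hNP1-derived neurons received test chemical 2 h post-plating and were fixed two days later in warm paraformaldehyde/sucrose containing Hoechst 33342. Neurites, labelled by rabbit anti-βIII-tubulin (1:800) and Alexa Fluor-488 (1:500), were counted automatically.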

Test [15] in a line: CCTE_Mundy_HCI_hN2_NOG_NeuriteLength: CCTE's Neurite Outgrowth Assay in human hN2 cells for Neurite Length, Mundy Lab (AID 2284220; active means hit-call score of the fitted dose curve at least 0.9, where 1 is the maximum). The procedure, abridged: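 Using βIII-tubulin immunofluorescence and Hoechst nuclear counterstain, this component quantifies neurite length in hNP1-derived neurons.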
Test [16] in a line: CCTE_Mundy_HCI_hN2_NOG_NeuronCount: CCTE's Neurite Outgrowth Assay in human hN2 cells for Neuron Count, Mundy Lab (AID 2284221; active means hit-call score of the fitted dose curve at least 0.9, where 1 is the maximum). The method in brief: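 Read-out is the number of betaIII-tubulin-positive neurons imaged by automated high-content analysis, with DMSO as negative control.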
The nature of test [17]: BSK_BT_PBMCCytotoxicity: PBMC Cytotoxicity Assessment in the BioMAP Diversity Plus: BT Assay (AID 2284225).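 Further: PBMC viability measured by Alamar Blue dye reduction fluorescence.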 The note with it: primary human B cells with PBMC. The procedure, abridged: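 75,000 cells/well; cpd 1 h → SEB + TSST-1 (20 ng/mL final each) → 90 h → Alamar Blue 6 h → fluor. 546/580 nm. DMSO = neg. control/baseline.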
Read-out in test [18]: Secreted IgG (sIgG), gene 3500
Kind of test: BSK_BT_sIgG: BioMAP Diversity Plus: BT Assay for Secreted IgG (sIgG) Biomarker Activity (AID 2284226). Conditions: primary human B cells with PBMC. The method in brief:
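Secreted IgG from a human primary B cell–PBMC co-culture was measured by ELISA 24 hours after dosing, with DMSO defining baseline activity.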

Test [19] can be described thus: BSK_BT_Bcell_Proliferation: Viability Assessment in the BioMAP Diversity Plus: BT Assay for B cell Proliferation (AID 2284227). The note with it: primary human B cells with PBMC. The method in brief: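 Human B cell/PBMC co-culture; test chemical added; 72 h; TCA fix (10%), 0.1% SRB stain, A560 for total protein as a proliferation read-out; positive-direction fit vs DMSO baseline.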

What is called AC50 is the concentration at which the activity in the assay is half-maximal.

Turning to `CC(=NC#N)N(C)Cc1ccc(Cl)nc1`, the compound was classed as inactive in test [1], in [3], in test [4], in test [5], in test [6] and in test [7]. For the same compound, the outcome in test [8], in test [9], in test [10], in [11], in [12] and in test [13] was inactive. Besides, in test [2], the half-maximal activity concentration (AC50) is 0.385 µM (active).

On to `CCOP(=S)(OCC)Oc1ccc2c(C)c(Cl)c(=O)oc2c1`, for which the call in test [5], in test [10], in test [11], in [12] and in [13] was inactive. Moreover, the AC50 in test [6] was 50 µM (active); in [7], 89.6 µM (active); in [8], 84.7 µM (active); in test [9], 50 µM (active); in [14] it was 22.1 µM (active); in [15], 18.6 µM (active). In test [16], the AC50 is 18.9 µM (active).

For `CCOP(=S)(OCC)SCCSCC`, the outcome in [2], in [3], in test [4], in [5], in [6] and in [7] was inactive. Further, the call in test [8], in test [9], in test [10], in test [11], in test [12] and in test [13] was inactive.

For `CCOP(=S)(Oc1cnc(C(C)(C)C)nc1)OC(C)C` (stereo not drawn), the AC50 in test [2] is 12.8 µM (active); in test [5], 16.5 µM (active); in [6], 25.2 µM (active); in test [7], 26.4 µM (active); in [8], 26.1 µM (active); in test [9] it was 20.1 µM (active). Further, the AC50 in test [10] was 16.2 µM (active); in [11], 16.6 µM (active); in test [16], 79.3 µM (active); in test [12], 14.6 µM (active); in test [13], 77.6 µM (active). Further, the compound was called inactive in test [3], in test [4], in test [5], in test [6], in test [7] and in test [8]. In addition, the result in test [9], in [10], in [11], in test [14], in test [15] and in [12] was inactive. Also, in test [13], the call was inactive.

Regarding `CN(C)[C@@H]1C(=O)C(C(N)=O)=C(O)[C@@]2(O)C(=O)C3=C(O)c4c(O)cccc4[C@@](C)(O)[C@H]3[C@H](O)[C@@H]12`, the AC50 was 12.1 µM (active) in test [2]; 50 µM (active) in test [5]; 70.5 µM (active) in [6]; 60.9 µM (active) in [9]; 50 µM (active) in [10]; 50 µM (active) in test [11]. For the same compound, the AC50 in test [12] is 50 µM (active); in test [13], 90.6 µM (active). Further, the compound was called inactive in test [3], in test [4], in [7], in [8], in test [17] and in [18]. For the same compound, in test [19], the result was inactive.

On to `CCOP(=O)(OCC)Oc1cc(C)nc(C(C)C)n1`, for which the call in test [2], in [3], in test [4], in test [5], in test [6] and in [7] was inactive. Further, the outcome in test [8], in [9], in test [10], in test [11], in [12] and in test [13] was inactive.
